# Source: PubChem BioAssay (Johns Hopkins Ion Channel Center)
# A selection: hits, their analogues and other compounds. The true share with any hit is near 1.6%.
# KCNQ2 inh = rat KCNQ2 potassium channel inhibitors, primary screen, cell-based, CHO-K1, FluxOR thallium flux, B-score; Potassium voltage-gated channel subfamily KQT member 2 (Rattus norvegicus), O88943; 20 min; hits give low values; B-score at 10 µM; 310,000 compounds, 1.1% hits;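 active = fluorescence ratio B-score at most minus 3 library SDs, with starting brightness B-score within 2 library SDs, cut at about -5.5 in these data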
# KCNQ2 enhance = potentiators of rat KCNQ2 potassium channel; Potassium voltage-gated channel subfamily KQT member 2 (Rattus norvegicus), O88943; CHO-K1 KCNQ2, FluxOR thallium flux fluorescence; hits give high values; B-score at 10 µM; 310,000 compounds, 0.54% hits; AID 2239, 2010;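 active = fluorescence ratio B-score at least 3 SD of library B-scores, with initial fluorescence B-score within 3 of them, cut at about 5.3 in these data; same plate scores as AID 2156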;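 note: B-score of peak minus minimum over baseline fluorescence ratio after K+ and Tl+ stimulus; positive B-score means potentiation of KCNQ2 with more thallium influx and brighter signal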
# Kir21 conf inh = mouse Kir2.1 channel blockers, retest, confirmation, cell-based, FluxOR thallium flux, duplicate; shares compounds with KCNQ2 enhance; Kir2.1-expressing cells, FluxOR thallium flux fluorescence; hits give low values; Tl flux remaining, % of negative control (hits give low values), % at 10 µM; 2,300 compounds, 41% hits; AID 2032, 2009;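 active = Primary-screen hit whose thallium flux fell at least 3 control SD below untreated wells in both duplicates, with normal baseline fluorescence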
# Target sequence (P35561 whole entry, looked up): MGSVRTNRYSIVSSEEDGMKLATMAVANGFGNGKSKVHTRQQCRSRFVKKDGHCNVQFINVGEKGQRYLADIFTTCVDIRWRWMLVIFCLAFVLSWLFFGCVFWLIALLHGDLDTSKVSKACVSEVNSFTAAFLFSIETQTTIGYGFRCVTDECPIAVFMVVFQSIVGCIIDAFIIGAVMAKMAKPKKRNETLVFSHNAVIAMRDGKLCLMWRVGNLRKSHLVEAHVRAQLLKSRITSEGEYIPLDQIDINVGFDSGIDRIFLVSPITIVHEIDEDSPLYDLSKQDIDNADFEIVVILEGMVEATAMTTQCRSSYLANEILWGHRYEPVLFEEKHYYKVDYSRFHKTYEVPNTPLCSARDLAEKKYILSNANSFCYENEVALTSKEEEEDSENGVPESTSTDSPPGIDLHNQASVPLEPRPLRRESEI
# HEK293 ctr = alters thallium flux in parental HEK293 cells, Kir2.1 counter-screen | shares compounds with KCNQ2 enhance | FluxOR thallium flux fluorescence; 0% = unstimulated blank wells | FluxOR signal as % of negative control (100 = no effect), % at 10 µM | 2,300 compounds, 19% hits;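 active = dye signal at least 3 control SD above or below untreated wells in both duplicates, raw fluorescence within 3, either direction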;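 note: percent is based on the flux ratio of peak minus minimum fluorescence over baseline F0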
# CHO-K1 ctr = nonspecific thallium flux increase in parental CHO-K1, confirmation, counter-screen for KCNQ2 potentiator project, cell-based, FluxOR thallium flux, duplicate | shares compounds with KCNQ2 enhance | parental CHO-K1 cells, FluxOR thallium flux fluorescence; zero = vehicle mean+3SD, 100% = vehicle-minus-blank window | activity increase over 3SD of controls, % at 10 µM | 1,200 compounds, 43% hits | AID 2282, 2010;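 active = signal rise of at least 3 SD above the untreated control mean, in both duplicate wells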;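 note: counter screen of KCNQ2 potentiator hits so any rise reflects channel-independent effects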
# KCNQ1 sel pot = human KCNQ1 channel potentiation off-target, confirmation, selectivity assay for KCNQ2 potentiator project, cell-based, CHO, FluxOR thallium flux. shares compounds with KCNQ2 enhance. CHO KCNQ1 stable, FluxOR thallium flux fluorescence; beyond 3SD, as % of vehicle-control signal. activation over 3SD threshold, % at 10 µM. 1,200 compounds, 28% hits;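 active = fluorescence ratio rise of at least 3 SD of vehicle wells above their mean, in both replicate wells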
# KCNQ2 pot confirm = rat KCNQ2 channel potentiators, confirmation, cell-based, CHO, FluxOR thallium flux, duplicate. 1,200 compounds, 68% hits. AID 2287, 2010. shares compounds with KCNQ2 enhance. CHO-KCNQ2 cells, FluxOR thallium flux fluorescence. potentiation, less the hit threshold, % at 10 µM;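 active = fluorescence ratio rising 3 SD or more over the vehicle control mean in both replicates, plus primary screen hit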;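 note: peak minus minimum thallium fluorescence divided by baseline after K/Tl stimulus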
# Kir21 spec = mouse Kir2.1 channel activation off-target, confirmation, selectivity assay for KCNQ2 potentiator project, cell-based, HEK293, FluxOR thallium flux; shares compounds with KCNQ2 enhance; HEK293 Kir2.1, FluxOR thallium flux fluorescence; activity over 3SD threshold, % at 10 µM; 1,200 compounds, 2% hits; AID 2345, 2010;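 active = fluorescence ratio rise of at least 3 SD above the vehicle-control mean, seen in both replicates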
# KCNQ2 W236L pot = potentiators of retigabine-insensitive KCNQ2 W236L, mechanism study for KCNQ2 potentiator project, cell-based, rat KCNQ2 W236L, CHO, automated patch clamp | shares compounds with KCNQ2 enhance | automated patch clamp current | current increase over 3SD of negative controls (%), hits give high values, % at 25 µM | 940 compounds, 10% hits | AID 2558, 2010;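 active = current increase at least 3 SD of the untreated controls above them in both duplicate recordings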
# A number is an active result; - = inactive; . = no result shown.
SMILES,KCNQ2 inh,KCNQ2 enhance,Kir21 conf inh,HEK293 ctr,others
O=C(CC1(c2ccc(Cl)cc2)C2CC3CC(C2)CC1C3)NCCO (centres undefined),-,5.4,-,-,CHO-K1 ctr=48;KCNQ1 sel pot=72;KCNQ2 pot confirm=14;Kir21 spec=-;KCNQ2 W236L pot=-
COc1cccc(CN(C)C(=O)c2cc(-c3ccc(F)cc3)nc3ccccc23)c1,-,.,.,.,
CC(C)c1ccc(OCC(O)CNC(C)c2ccccc2)cc1 (centres undefined),-,-,28.5%,-,
CC(C)CNC(=O)c1c2c(nc3ccccc13)-c1ccccc1CC2,-,.,.,.,
CN(C)c1ccc(NC(=O)CCCc2ccccc2)cc1,-,5.5,-,-,CHO-K1 ctr=13;KCNQ1 sel pot=-;KCNQ2 pot confirm=-;Kir21 spec=-;KCNQ2 W236L pot=-
CC(NC(=O)/C=C/c1ccccc1)c1ccccc1 (centres undefined),-,16.8,-,-,CHO-K1 ctr=2.8;KCNQ1 sel pot=19.7;KCNQ2 pot confirm=29.6;Kir21 spec=-;KCNQ2 W236L pot=-
O=C(CCS(=O)(=O)c1cccc2nonc12)NC1CCCCCC1,-,11,-,-,CHO-K1 ctr=33;KCNQ1 sel pot=-;KCNQ2 pot confirm=36;Kir21 spec=-;KCNQ2 W236L pot=-
CS(=O)(=O)N1CCN(C(=O)Nc2ccccc2)CC1,-,-,.,.,
O=C(Cc1ccccc1)Nc1cc(Cl)ccc1Sc1ccccc1,-,.,.,.,
CCOc1ccccc1C(=O)OCC(=O)Nc1nnc(-c2ccccc2)o1,-,5.47,-,145.0%,CHO-K1 ctr=23.3;KCNQ1 sel pot=-;KCNQ2 pot confirm=13.9;Kir21 spec=-;KCNQ2 W236L pot=-
O=C(N/N=C/c1ccc(COc2ccc(Br)cc2)o1)c1ccc2c(c1)OCO2,-,5.7,-,-,CHO-K1 ctr=-;KCNQ1 sel pot=-;KCNQ2 pot confirm=-;Kir21 spec=-
O=C(CCN1CCCC1=O)NC1CCCc2c1cnn2-c1ccc(F)cc1F (centres undefined),-,.,.,.,
O=C(O)CCn1nc(-c2ccc(F)cc2)cc(Cc2ccccc2)c1=O,-,-,.,.,
Cc1occc1C(=O)N1CCCC(CO)(Cc2ccc(F)cc2F)C1 (centres undefined),-,.,.,.,
COc1ccc(-c2csc(N=C(N)N)n2)cc1,-,-,.,.,
Cc1cc(C)n2c(=O)c3ccc(Cl)cc3nc2c1C#N,-,.,.,.,
S=C(NCc1ccccc1)Nc1ccc(Cl)cc1,-,-,.,.,
C#CCNC(=O)C1=C[C@@H](c2ccc(Br)cc2)C[C@@H](OCc2ccc(CO)cc2)O1,-,.,.,.,
CCn1c(SCC(=O)NNC(=O)c2ccc(C)cc2)nnc1-c1ccco1,-,-,.,.,
Cc1cc(C)c(S(=O)(=O)N2CCCC(C(=O)NCc3ccccn3)C2)c(C)c1 (centres undefined),-,-,.,.,
O=C(CCCN1CCC(O)(c2ccc(Cl)cc2)CC1)c1ccc(F)cc1,-,.,34%,-,
COc1ccc(N2CCN(c3ccc(Cl)nn3)CC2)cc1,-,.,.,.,
OC(CNCCC(c1ccccc1)c1ccccc1)COc1ccccc1 (centres undefined),-,.,36.5%,-,
Nc1nc(Nc2ccccc2)nc2ccccc12,-,-,.,.,
O=C(Nc1cccc(F)c1)C1CCCN(S(=O)(=O)c2cccc3cccnc23)C1 (centres undefined),-,-,.,.,
SMILES,KCNQ2 inh,KCNQ2 enhance,Kir21 conf inh,HEK293 ctr,others
CC1(C)CC(=O)C(C(c2ccco2)C2C(=O)CC(C)(C)CC2=O)C(=O)C1,-,9.8,-,74%,CHO-K1 ctr=-;KCNQ1 sel pot=-;KCNQ2 pot confirm=40;Kir21 spec=-;KCNQ2 W236L pot=-
CCN(CC)S(=O)(=O)c1cc(Cl)ccc1OC,-,-,.,.,
Cc1ccc(-c2csc(N=C(N)N)n2)c(C)c1,-,.,40%,-,
O=C(CSc1nc(-c2ccco2)cc(C(F)(F)F)n1)N1CCSCC1,-,12,-,-,CHO-K1 ctr=-;KCNQ1 sel pot=68;KCNQ2 pot confirm=34;Kir21 spec=-;KCNQ2 W236L pot=-
C1CCC(C(CC2CCCCN2)C2CCCCC2)CC1 (centres undefined),-,.,28%,72%,
CCOc1ccccc1C(=O)NC(C(=O)OCC(=O)Nc1nnc(-c2ccccc2)o1)C(C)C (centres undefined),-,.,.,.,
COc1ccc(Cl)c2sc(N(CCN(C)C)C(=O)CCS(=O)(=O)c3ccc(C)cc3)nc12,-,.,.,.,
CCC1=NN(C(=O)c2ccccc2O)C(O)(c2ccccc2)C1 (centres undefined),-,11,-,148%,CHO-K1 ctr=-;KCNQ1 sel pot=-;KCNQ2 pot confirm=14;Kir21 spec=-;KCNQ2 W236L pot=-
O=C(CCNS(=O)(=O)c1ccc(Cl)cc1)N1CCN(c2ccccn2)CC1,-,.,.,.,
CCc1c(C)nc2cc(-c3cc(OC)cc(OC)c3)nn2c1N1CCCC1,-,-,.,.,
CC(=O)N1c2ccc(S(=O)(=O)NCC3CCC(C(=O)Nc4cccc(C)n4)CC3)cc2CC1C (centres undefined),-,-,.,.,
COc1ccc(CNC(=O)CN2C(=O)C(C)N(c3ccc(C)cc3)C2=O)cc1 (centres undefined),-,.,.,.,
Cc1cccc(C)c1NC(=O)CNC(=O)C(Cc1ccccc1)NC(=O)c1ccccc1 (centres undefined),-,.,.,.,
COc1ccc(CCCc2nnc(SCC(=O)NN)o2)c(C)c1,-,-,.,.,
CCc1ccc(CN2CCCC(C(=O)Nc3ccccc3-c3ccc(OC)cc3)C2)o1 (centres undefined),-6.1,-,-,-,
Cc1sc(NC(=O)CN2CCOCC2)c(C(=O)c2ccccc2)c1C,-,.,.,.,
Cc1ccc2cn[nH]c2c1[N+](=O)[O-],-,-,.,.,
CCN(CC)C(=S)NC(=O)Cc1ccccc1,-,.,.,.,
O=C(Oc1ccc(NC(=O)c2cc3c(cc2Br)OCO3)cc1)c1ccccc1,-,.,.,.,
O=C(Nc1ccc(Cn2ccnc2)cc1)c1cccc(C(F)(F)F)c1,-,.,.,.,
CCCCCn1c(=O)[nH]c2cc(C(=O)NCCN3CCCCC3C)ccc2c1=O (centres undefined),-,.,.,.,
Cc1ccc(C(=O)CSC2=C(C#N)C(c3ccco3)C3=C(CCCC3=O)N2)cc1 (centres undefined),-,6.6,-,-,CHO-K1 ctr=0.0;KCNQ1 sel pot=5.9;KCNQ2 pot confirm=-;Kir21 spec=-
Nc1sc(-c2ccccc2)n[n+]1Cc1cccc2cccnc12,-,.,-,-,
CCOc1ccc(C(=O)NC(C(=O)NCc2ccccc2OC)C(C)C)cc1 (centres undefined),-,.,.,.,
O=C(Nc1ncccc1O)c1ccc2c(c1)OCCO2,-,.,.,.,
